Tau filament bind: qHTS Assay for Tau Filament Binding; recombinant tau filaments, thioflavin S fluorescence, 15 h; filaments grown with octadecylsulfate alongside compound; Potency, µM (doses to about 57.1 µM), inactives show at the top dose activity change, negative = inhibition; actives 2% (n = 71,000); AID 596, 2007;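 also: % is scaled to controls: 0 for no effect and ±100 for the full control effect; actives lower thioflavin S fluorescence by blocking filaments or displacing dye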
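Read-out: ThS fluorescence, 450 nm excitation/510 nm emission; lower signal marks blocked filament formation or displaced dye. Tau at 1 uM with 30 uM ODS, 10 uM ThS, 5 mM DTT, 100 mM NaCl, 10 mM HEPES pH 7.4; 15 h, 37 C.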
HEK293 cAMP cs: qHTS Assay for Agonists of the Thyroid Stimulating Hormone Receptor: Activators of Intracellular cAMP Concentrations in Parental HEK 293 | parental HEK293 CNG cAMP sensor, membrane potential fluorescence | AID 938, 2007 | Potency, µM (titrated, usually from 57.1 µM), for the others: at the top dose activation, hits mostly activators | actives 2.5% (n = 73,000); also: % of control where 0% means no effect; nearly all actives have a fitted effect of over 55% in size
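Parental HEK 293 cells stably expressing a cAMP-gated CNG channel were loaded with membrane potential dye containing 100 uM RO 20-1724 for 60 min. Compound added for 30 min; depolarization read as fluorescence intensity at 590 nm.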
TSHR agonist: qHTS Assay for Agonists of the Thyroid Stimulating Hormone Receptor; Thyrotropin receptor (Homo sapiens), P16473; HEK293-CNG-TSHR cells (CNG channel as cAMP sensor), membrane potential dye, cAMP; Potency, µM (series often up to 57.1 µM), inactives show at the top dose activation, hits mostly activators; actives 0.48% (n = 73,000); AID 926, 2007; active = well fitted activation curve with a large enough effect in the main read-out, with a control signal flat, not every such curve was filed as active; inconclusive = small, poorly fitted or top-dose-only effect, or a change in a side signal; inactive = no such curve, though single readings can be large or run the other way; % of control where 0% means no effect;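 also: the control signal comes from parental cells without the receptor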
Target sequence (P16473 whole entry, looked up): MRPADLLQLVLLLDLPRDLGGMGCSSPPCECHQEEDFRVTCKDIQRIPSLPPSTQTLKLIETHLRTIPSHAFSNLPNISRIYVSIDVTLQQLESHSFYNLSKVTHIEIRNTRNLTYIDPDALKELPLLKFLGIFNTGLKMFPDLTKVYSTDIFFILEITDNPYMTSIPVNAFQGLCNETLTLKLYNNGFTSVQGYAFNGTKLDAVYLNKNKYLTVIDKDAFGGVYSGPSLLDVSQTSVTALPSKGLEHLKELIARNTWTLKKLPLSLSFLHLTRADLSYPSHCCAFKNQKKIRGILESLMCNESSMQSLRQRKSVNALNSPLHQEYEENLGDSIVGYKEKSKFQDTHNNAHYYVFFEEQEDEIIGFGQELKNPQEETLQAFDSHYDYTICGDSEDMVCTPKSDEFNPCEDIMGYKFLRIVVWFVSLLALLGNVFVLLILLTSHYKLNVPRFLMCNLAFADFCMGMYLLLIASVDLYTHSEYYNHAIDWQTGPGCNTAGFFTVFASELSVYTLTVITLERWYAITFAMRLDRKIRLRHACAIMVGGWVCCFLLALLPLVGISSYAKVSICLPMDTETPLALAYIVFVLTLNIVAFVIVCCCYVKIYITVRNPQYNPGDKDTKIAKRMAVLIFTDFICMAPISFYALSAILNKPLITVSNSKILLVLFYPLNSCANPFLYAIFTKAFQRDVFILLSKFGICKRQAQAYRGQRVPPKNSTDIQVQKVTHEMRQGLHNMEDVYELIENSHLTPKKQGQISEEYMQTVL
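HEK 293 cells stably expressing TSHR and a modified CNG channel, with CNG-only parental cells as counterscreen, were preloaded 60 min at room temperature with membrane potential dye containing 100 uM RO 20-1724. Compound exposure was 30 min, and depolarization was read as fluorescence at 590 nm.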
CRE Fsk mod: Cell signaling CRE-BLA (Fsk stim). CHO CRE-bla reporter (cAMP response element driving beta-lactamase), forskolin EC10, beta-lactamase ratio. Potency, µM (titrated, usually from 38.2 µM), inactives show at the highest dose activity change, negative = inhibition, most hits filed as activators. actives 2.5% (n = 71,000); active = well fitted activation curve with a large enough effect in the signal ratio, with a control signal flat, not every such curve was filed as active; inconclusive = small, poorly fitted or top-dose-only effect, or effect the other way, or a change in a side signal; the % refers to the signal ratio; also: % of control where 0% means no effect
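Forskolin analogue NKH 477 at EC10 stimulated CRE-driven beta-lactamase in CHO cells alongside compound dilution series. Beta-lactamase was measured with CCF4, excitation 405 nm, emission ratio 460/530 nm.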
ERK AVP inh: qHTS Assay for Inhibitors of the ERK Signaling Pathway using a Homogeneous Screening Assay | HEK293-V1b, vasopressin-stimulated pERK AlphaScreen | Potency, µM (doses to about 57.5 µM), inactives show at the top dose activity, negative = inhibition, hits mostly inhibitors | actives 0.99% (n = 72,000) | AID 995, 2007; also: % is scaled to controls: 0 for no effect and ±100 for the full control effect; nearly all actives have a fitted effect of over 55% in size
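Phosphorylated ERK1/2 detected via AlphaScreen bead proximity in lysates of V1b-expressing HEK293 cells given 25 nM vasopressin for 5 min after 30 min compound exposure (37 °C). AC50 from Hill equation; basal DMSO 0%, vasopressin 100%.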
Numbers without * were called inactive; i = inactive; ? = inconclusive; / = not tested or not shown; [ ] = remark or other dose. Compounds with a hit are over-represented: about 7.4% of the library has one in this group of screens. Unless noted, calls follow the shape of the dose curve; as a rule, active = well fitted curve in the direction sought with a large enough effect; inconclusive = small, poorly fitted or top-dose-only effect, or another doubt; inactive = no such curve, though single readings can be large; an effect the other way counts as inactive or inconclusive. Potency is read from the fitted curve at half-maximal effect.

SMILES	Tau filament bind	HEK293 cAMP cs	TSHR agonist	CRE Fsk mod	ERK AVP inh
CCNc1nc(C)c2cc(Br)c(=O)n(CC)c2n1	29.1%	-3.3%	0.7%	1µM*	?
O=C1CC(c2cccc(Cl)c2)Cc2nc(N3CCOCC3)ncc21 (configuration not stated)	10.1%	5.01µM*	?	?	?
COc1ccc2cc(C(=O)CCC(=O)O)ccc2c1	-5.2%[11.4 µM]	1.5%[11.4 µM]	-0.1%[11.4 µM]	-7.7%[7.6 µM]	22.5%[11.5 µM]
O=C(CN1CCCN(Cc2ccc(F)cc2Cl)C1=O)NCc1ccccc1	0.3%	8.9%	25.1µM*	-12.8%	14.0%
C[C@H](N)C1CCC(C(=O)Nc2ccncc2)CC1 (some centres not stated)	-2.1%	?	?	-10.6%	-12.1%
O=c1c[n+](CC[n+]2cc(=O)o[nH]2)[nH]o1	3.3%[11.4 µM]	-4.3%[11.4 µM]	0.2%[11.4 µM]	3.2%[7.6 µM]	4.6%[11.5 µM]
CCc1cc(=O)oc2cc(C)cc(O)c12	-5.1%	5.8%	-8.9%	22.3%	25.1µM*
COc1nc(-c2ccccc2)ccc1-c1noc(-c2ccccc2)n1	8.6%	5.4%	19.1%	?	-8.9%
Cc1nc(NCc2ccco2)c2c3c(sc2n1)CCC3	2.5%	15.8µM*	?	?	?
CCCCCCC1C(C#N)=C(N)OC2=C1C(=O)CC(C)(C)C2 (configuration not stated)	-2.0%	10.8%	9.6%	10µM*	/
COc1ccc2c(c1)c1ncn(Cc3ccco3)c(=O)c1n2C	6.2%	?	?	1µM*	-20.3%
Cc1ccc(NC(=O)c2cc(-c3ccco3)on2)cc1C	-4.7%	18.5%	0.4%	-5.1%	4.9%
COc1ccc(NC(=O)c2ccco2)c(OC)c1	-1.6%	0.6%	5.1%	-3.1%	-3.4%
CCOC(=O)C1CCN(c2ncnc3c2[nH]c2cccc(OC)c23)CC1	17.7%	-9.3%	-25.6%	?	-21.3%
COc1ccccc1CCn1c(=O)c(-c2cccc(F)c2)nc2cncnc21	?	?	?	?	-3.5%
O=C(CSc1nnc(COc2ccccc2)n1Cc1ccco1)Nc1ccc2c(c1)OCCO2	181.0%	14.5%	20µM*	-14.4%	-23.2%
Cn1c(/C(C#N)=C(\O)CN2CCN(Cc3ccccc3)CC2)nc2ccccc21	-0.4%	31.6µM*	?	-5.5%	-10.7%
O=C(O)[C@@H]1[C@@H](C(=O)NCc2cccnc2)[C@@H]2C=C[C@@H]1O2	-0.6%[11.4 µM]	-0.2%[11.4 µM]	-0.1%[11.4 µM]	-1.2%[7.6 µM]	-27.2%[11.5 µM]
CN(C)c1ncc2nc(CCc3ccccc3)c(=O)n(-c3ccccc3)c2n1	298.4%	?	?	5.01µM*	72.8%
CC1CC(C)CN(C(=O)COC(=O)c2cc3ccccc3cc2O)C1 (configuration not stated)	12.3%	31.6µM*	?	-4.8%	-7.2%
COc1ccccc1-c1cc(C(=O)N2CCc3ccccc3C2)no1	112.6%	22.8%	23.2%	?	-11.0%
N#CC(CC(=O)O)=C(c1ccccc1)c1ccccc1	-14.2%[11.4 µM]	17.6%[11.4 µM]	6.0%[11.4 µM]	8.2%[7.6 µM]	-10.7%[11.5 µM]
O=c1[nH]c(=S)[nH]c2c1CN(CCCN1CCOCC1)CN2	3.6%[11.4 µM]	0.5%[11.4 µM]	4.0%[11.4 µM]	?	15.4%[11.5 µM]
C=CCn1c(N)c(C(=O)OCCC)c2nc3ccccc3nc21	-7.5%	7.8%	23.0%	10µM*	-8.3%
N#Cc1ccc(CN2CC3(CCN(C(=O)c4cc(C(F)(F)F)cc(C(F)(F)F)c4)CC3)C2)cc1	7.4%	28.0%	15.2%	-1.7%	-2.1%
SMILES	Tau filament bind	HEK293 cAMP cs	TSHR agonist	CRE Fsk mod	ERK AVP inh
Nc1nc(CSc2nc3ccccc3s2)nc(N2CCCCC2)n1	60.5%	?	?	5.01µM*	-1.5%
Cn1cc(/C=N/n2cnc3scc(-c4ccc(Cl)cc4)c3c2=O)c2ccccc21	25.5%	13.9%	9.1%	1µM*	5.2%
COCCn1c(=N)c(C(=O)NCc2ccco2)cc2c(=O)n3ccccc3nc21	94.6%	5.9%	-0.5%	?	-21.1%
Cc1occc1-c1nnc(SCC(=O)Nc2ccccc2N2CCCCC2)n1C	3.6%	31.6µM*	?	11.5%	-4.7%
CCn1nnnc1NCc1cccn1C	33.8%	25.1µM*	?	?	12.6%
c1ccc(CSc2nnc3c(n2)OC(c2ccco2)Nc2ccccc2-3)cc1 (configuration not stated)	3.98µM*	-5.6%[11.4 µM]	/	29.6%[7.6 µM]	?
Cc1cc2nc(C)n3c4ccccc4nc3n2n1	-1.7%	-0.5%	16.6%	?	-28.5%
N=C(N)c1ccc(OCCCCCOc2ccc(C(=N)N)cc2)cc1 (tested in a mixture with another compound)	88.5%	-7.3%	7.0%	-10.1%	-17.7%
COC(=O)Cn1c(C(=O)N2CCCC2)cc2c1C[C@H]1CN(C(=O)c3ccccc3)[C@@](Cc3ccccc3)(C(=O)OC)[C@@H]21	0.2%	20µM*	?	-25.6%	-5.0%
CC(C)CO[C@H](c1ccc2c(c1)OCO2)[C@H](C)Br	-7.8%[11.4 µM]	8.7%[11.4 µM]	2.3%[11.4 µM]	10.5%[7.6 µM]	5.1%[11.5 µM]
c1coc(CNc2ncnc3sc4c(c23)CCCCC4)c1	16.0%	25.1µM*	?	?	-13.6%
Cc1ccc(S(=O)(=O)N=Nc2c(O)[nH]c3cc(O)c(C(=O)O)cc23)cc1	-8.3%[11.4 µM]	5.2%[11.4 µM]	6.1%[11.4 µM]	8.3%[7.6 µM]	-14.2%[11.5 µM]
CCCc1nc2ccccc2n2cc3c(=O)n(C)c(=O)n(C)c3c12	5.1%	4.0%	3.5%	5.01µM*	-19.9%
Cn1c2ccc(F)cc2c2ncn(CCN3CCOCC3)c(=O)c21	9.4%	-11.2%	3.1%	10µM*	-4.2%
O=c1c2c3nc4ccccc4nc3n(Cc3ccccc3)c2ncn1Cc1ccco1	10µM*	23.9%	14.8%	7.3%	-19.1%
CCOc1ccc(NCC(=O)Nc2ccc(C)cc2C)cc1	31.6µM*	0.9%	-1.2%	-11.1%	-9.9%
O=C(c1cc2nc(-c3ccco3)cc(C(F)(F)F)n2n1)N1CCCCCC1	12.6µM*	14.1%	9.3%	?	-3.8%
COc1ccc(-c2nn(C)c3sc(C(=O)N4CCOCC4)cc23)cc1OC	1.2%	4.3%	6.9%	10µM*	?
O=C(O)/C(=C\c1ccncc1)c1cccc2ccccc12	-11.6%[11.4 µM]	1.0%[11.4 µM]	-3.2%[11.4 µM]	-3.0%[7.6 µM]	-3.7%[11.5 µM]
c1ccc2c(c1)c1ccccc1n2Cn1c2ccccc2c2ccccc21	-3.1%[11.4 µM]	-1.9%[11.4 µM]	3.6%[11.4 µM]	-0.7%[7.6 µM]	-14.9%[11.5 µM]
Cc1c(C(=O)Nc2nnc(C(F)(F)F)s2)oc2ccccc12	/	-5.3%	3.0%	/	/
c1cncc(CNCc2cccnc2)c1	2.7%[11.4 µM]	2.6%[11.4 µM]	8.3%[11.4 µM]	5.2%[7.6 µM]	-15.6%[11.5 µM]
COCCCn1c2nc3ccccc3nc2c2c(=O)n(Cc3ccccc3Cl)cnc21	5.8%	25.1µM*	?	20.1%	6.9%
COc1cccc(-c2cncnc2NCc2ccccc2OC)c1	6.9%	25.1µM*	?	?	?
O=c1[nH]c(=S)c2[nH]c(=O)n(-c3ccccc3)c2[nH]1	11.8%[11.4 µM]	?	?	11.5%[7.6 µM]	-14.5%[11.5 µM]

Assay outcomes deposited in PubChem BioAssay by National Center for Advancing Translational Sciences (NCATS).
